Screening results (PubChem)
In the library only some 2.9% were active in any assay of this set; here they are far more common.
Myeloid diff MLP: compounds promoting myeloid differentiation; ER-HoxA9 myeloid progenitors, lysozyme-GFP differentiation, flow cytometry; calls only at 10 µM; 360,000 compounds, 1% hits; AID 624256;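 active means normalized GFP-positive differentiation at or above the plate's own cutoff, the solvent-only control mean plus 3 SD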;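 further: cells exposed to compound for four days before flow analysis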
Rtt109 HAT inh: C. albicans Rtt109 histone acetyltransferase inhibition | purified Rtt109/Vps75, ThioGlo CoA-SH fluorescence, 4 h | 330,000 compounds, 0.16% hits | Q5AAJ8 | inhibition, % at 34.9 µM;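 active means inhibition of at least 50% in every replicate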
Target sequence (Q5AAJ8 whole entry, looked up): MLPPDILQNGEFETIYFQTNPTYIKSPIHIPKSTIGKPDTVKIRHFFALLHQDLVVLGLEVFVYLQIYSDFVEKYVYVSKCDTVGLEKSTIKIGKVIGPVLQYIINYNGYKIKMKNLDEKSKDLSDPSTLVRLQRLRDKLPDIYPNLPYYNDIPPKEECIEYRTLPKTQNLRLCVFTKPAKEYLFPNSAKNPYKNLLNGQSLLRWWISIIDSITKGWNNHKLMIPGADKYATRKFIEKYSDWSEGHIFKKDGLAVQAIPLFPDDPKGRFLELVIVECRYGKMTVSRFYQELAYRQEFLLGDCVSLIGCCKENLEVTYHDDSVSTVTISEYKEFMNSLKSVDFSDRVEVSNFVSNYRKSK
ABHD5-PLIN5 inh: blocks binding of human ABHD5 to perilipin-5; AID 602281; 360,000 compounds, 0.78% hits; inhibition, % at 4 µM; Q00G26+Q8WTS1; Split G. princeps luciferase complementation, luminescence, 4 h;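 active means inhibition above the mean inhibition across every tested compound plus 3 SD, cut at about 22% in these data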;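 further: 0% = DMSO only wells and the 100% control is not disclosed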
DAGLB inh: blocks human DAGLB lipase activity; 340,000 compounds, 0.059% hits; AID 504411; Q8NCG7; HEK293T DAGLB membrane lysate, EnzChek fluorogenic substrate; inhibition, % at 5.17 µM; in the data active means inhibition above about 34%;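 further: 0% = enzyme with vehicle and 100% = wells lacking enzyme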
H9c2 protect: protects H9c2 cardiomyocytes from peroxide injury. H2O2 injury protection, ATPLite, 2 h. protection from H2O2 cell death, % at 20 µM. 360,000 compounds, 0.63% hits. AID 588492;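 active means compounds giving at least 50% protection of heart cells from peroxide-induced death in the single-dose screen, raw or plate-pattern-corrected value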;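 further: 0% = DMSO wells with peroxide and 100% = DMSO wells without peroxide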
sPLA2-III inh: Inhibits HGIII-sPLA2 liposome hydrolysis, primary screen. Q9NZ20. QFRET BODIPY PC-A2 liposome hydrolysis, fluorescence. inhibition, % at 12.2 µM. 370,000 compounds, 0.56% hits. AID 743126;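 active means inhibition above mean plus 3 SD of compounds lying within the high and low control bounds, cut at about 19% in these data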;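 further: 0% = median of test compound wells and 100% = no enzyme DMSO wells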
hGIII sPLA2 conf: human GIII-sPLA2 inhibition, confirmation; shares compounds with sPLA2-III inh; recombinant hGIII-sPLA2, BODIPY PC-A2 QFRET fluorescence; inhibition, % at 12.2 µM; 2,000 compounds, 34% hits; AID 743280;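 active means mean inhibition across triplicates above the hit cutoff set in the earlier primary screen, cut at about 19% in these data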;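 further: 0% = enzyme with DMSO and 100% = DMSO wells lacking enzyme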
BODIPY interf: optically interferes with 535nm fluorescence in sPLA2 counter-screen; BODIPY FL product fluorescence interference, QFRET; 2,000 compounds, 8.5% hits; shares compounds with sPLA2-III inh; inhibition, % at 12.2 µM;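 active means average inhibition above the solvent-only control mean plus 3 SD, cut at about 6% in these data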;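 further: 0% = DMSO with substrate plus product and 100% = DMSO with substrate alone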
535nm interf DR: 535nm optical interference dose response, HGIII-sPLA2 counter-screen | IC50, µM | BODIPY FL product fluorescence interference, cell-free | AID 743455 | shares compounds with sPLA2-III inh | 240 tested, under 10 active;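 active means IC50 at or below 10 µM; inactive means IC50 above 10 µM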
* marks the source's active call; other numbers are inactive results; i = inactive; ? = inconclusive; nt = not tested or not shown.

SMILES | Myeloid diff MLP | Rtt109 HAT inh | ABHD5-PLIN5 inh | DAGLB inh | H9c2 protect | sPLA2-III inh | hGIII sPLA2 conf | BODIPY interf | others
N#CCC[C@H]1CC[C@]2(CCCN(S(=O)(=O)c3ccccc3)C2)O1 | nt | nt | nt | nt | nt | 19.5* | 1.5 | -6.2
CCSC(=S)c1c(C)[nH]n(-c2ccccc2)c1=O | i | 6.4 | -11.5 | 0.9 | -13.3 | 19.3* | 12.5 | -1.2
COc1cccc(C2CC(c3ccc(Br)cc3)=NN2C(=O)c2ccncc2)c1OC (stereo unspecified) | i | 6.9 | 10.0 | -3.9 | 3.0 | 4.0 | nt | nt
COc1ccccc1NC(=S)NNC(=O)c1cc(C)nn1C | i | 0.8 | -3.0 | 1.6 | -3.3 | 19.3* | 21.6* | -4.5
CCCCn1c(SCC(=O)N(C)C2CCS(=O)(=O)C2)nc2cc(S(N)(=O)=O)ccc21 (stereo unspecified) | i | -9.8 | -4.2 | 1.3 | -2.3 | -2.4 | nt | nt
FC(F)(F)C1=Nc2cccc3cccc(c23)N1 | i | -2.6 | -3.1 | 12.5 | -3.3 | 28.3* | 32.1* | 12.3*
Cc1cc(C)c(NC(=O)CNC(=O)COC(=O)Cc2ccccc2C)c(C)c1 | i | -7.0 | -3.4 | 0.2 | -0.3 | 4.9 | nt | nt
Cc1ccc(NC2CCCN(C(=O)c3cc(C(C)C)[nH]n3)C2)cc1C (stereo unspecified) | i | 3.5 | 7.5 | 2.0 | -1.0 | -0.9 | nt | nt
Cc1cc(Nc2nc(Cl)c(Cl)cc2Cl)n(-c2ccccc2)n1 | i | -7.7 | 2.6 | -5.6 | -2.8 | 7.3 | nt | nt
O=C(O)CCC(=O)OC1CC2CCC1C2 (stereo unspecified) | i | nt | 0.2 | 0.6 | 0.3 | -3.2 | nt | nt
COc1ccc(C(=O)NCC(=O)N/N=C/c2ccco2)cc1OC | ? | 2.9 | 1.2 | 1.4 | 0.2 | -0.7 | nt | nt
COC1=C/C(=C/c2c(O)c(C#N)c3ccccn23)C=CC1=O | i | -19.7 | 11.3 | -1.4 | 0.4 | -1.3 | nt | nt
Cc1ccc(NS(=O)(=O)c2cc([N+](=O)[O-])ccc2NNC(=S)Nc2cc(C)ccc2C)c(C)c1 | i | 12.4 | -32.3 | 33.1 | -11.6 | -34.2 | nt | nt
CN(C)C(CNC(=O)c1ccc(NC(=O)CC#N)cc1)c1ccccc1 (stereo unspecified) | nt | 4.6 | 5.8 | -1.8 | 0.3 | -28.6 | nt | nt
COc1ccc(S(=O)(=O)N2CCCCCC2)cc1NC(=O)Cc1n[nH]c(=O)c2ccccc12 | i | nt | -8.6 | 1.3 | 22.6 | -6.5 | nt | nt
Cc1ccc(CNC(=O)CCC(=O)Nc2nnc(C3CCCCC3)s2)cc1 | i | -3.3 | -8.3 | -0.7 | -4.7 | 18.3 | nt | nt
Cc1ccc(CNC(=O)C2CCCN(c3nc4ccccc4o3)C2)cc1 (stereo unspecified) | i | 5.1 | -11.5 | 0.6 | -5.7 | 19.5* | 4.5 | -5.9
CCN(CC)c1ccc(C=NNC(=O)c2cc(-c3ccc(C)c(C)c3)n[nH]2)c(O)c1 | nt | nt | nt | nt | nt | 21.4* | 30.9* | 2.9 | 535nm interf DR=>122
CC(C)CNC(=O)C1(C)CCCN1C(=O)c1ccncc1 (stereo unspecified) | i | nt | 4.1 | nt | -0.7 | -7.7 | nt | nt
O=C(COC(=O)c1ccccc1[N+](=O)[O-])NC(=O)c1ccccc1 | i | -0.5 | 1.8 | -1.0 | 18.7 | 21.2* | -0.1 | -6.2
CC1CCCCC1NC(=O)CSC1=Nc2ccccc2C2CC=NN12 (stereo unspecified) | i | -1.7 | -9.5 | -3.7 | -10.4 | 19.8* | -2.8 | -17.6
N#Cc1ccc(C(=O)Nc2cccc3ccccc23)c(F)c1 | i | -2.7 | 8.1 | -1.3 | -6.5 | -1.2 | nt | nt
COc1ccc(S(=O)(=O)N(C)C)cc1NC(=O)CCNC(=O)c1ccccc1OC | i | 2.4 | -0.2 | -2.4 | 8.6 | -5.4 | nt | nt
CN1CCN(CC(=O)Nc2ccccc2C(F)(F)F)CC1 | i | -12.8 | -4.8 | 1.1 | 3.3 | 22.4* | 6.6 | -4.6
COCCNCCCOc1ccc(C(C)(C)c2ccccc2)cc1 | i | nt | 6.2 | -1.7 | 1.3 | 21.9* | -11.2 | -27.1
SMILES | Myeloid diff MLP | Rtt109 HAT inh | ABHD5-PLIN5 inh | DAGLB inh | H9c2 protect | sPLA2-III inh | hGIII sPLA2 conf | BODIPY interf | others
CCOc1cccc(/C=N/NC(=S)Nc2ccccc2[N+](=O)[O-])c1O | i | -6.6 | -11.4 | 24.2 | 23.4 | 24.1* | 51.6* | 13.8*
CCOC(=O)c1c(C(=O)OCC)c(C)n(N2C(=O)CSC2=S)c1C | i | 5.2 | -9.6 | 2.9 | 9.3 | -15.2 | nt | nt
CC(Sc1ccc(Cl)cc1)C(=O)NNC(=O)c1ccccc1O (stereo unspecified) | i | 4.7 | -6.5 | 6.2 | 31.7 | 23.4* | 7.3 | -3.2
CCN(CC)c1ccc(/C=N/NC(=S)NC)c(O)c1 | i | 4.9 | 0.0 | 7.3 | 29.7 | 21.2* | 36.6* | 2.3 | 535nm interf DR=>122
CCOc1cc(NC(=S)NC)c(OCC)cc1NC(=O)c1cccs1 | i | 1.4 | -4.4 | -3.5 | 1.5 | 0.0 | nt | nt
CN(C)c1ccc(C(=S)Nc2ccccc2)cc1 | i | 4.8 | 7.4 | 0.5 | -11.7 | 21.7* | 21.0* | 2.9
COC(=O)C1=C(C)NC2=C(C(=O)CC(C)(C)C2)C1c1cnn(C)c1C (stereo unspecified) | i | -0.4 | 3.1 | -2.3 | -1.6 | 20.9* | 0.7 | -3.0
O=C(NNC(=S)NC(=O)c1ccccc1Cl)c1cccc([N+](=O)[O-])c1 | i | 3.0 | -3.2 | -0.9 | 21.6 | 24.6* | 36.6* | -0.6 | 535nm interf DR=>122
COC(=O)c1ccc(C23CC4(C2)[C@H](CN(CC2CCCCC2)[C@@H]4c2ccccc2)C3c2ccc(C(F)(F)F)cc2)cc1 (stereo partly specified) | nt | nt | nt | nt | nt | 0.5 | nt | nt
CC(=O)CC[C@H]1CC[C@]2(CCCN(S(=O)(=O)c3ccccc3)C2)O1 | nt | nt | nt | nt | nt | 2.4 | nt | nt
O=C(CN1C(=O)CCC1=O)NNc1ccc2ccccc2c1 | i | 10.1 | -4.2 | -0.4 | -6.6 | -15.4 | nt | nt
CCCCOc1ccccc1C(=O)NNC(=S)NC(=O)c1ccccc1[N+](=O)[O-] | i | -11.2 | -3.8 | 2.2 | 18.4 | 42.7* | 47.9* | -6.9 | 535nm interf DR=>122
C#CCOCCOCCOCCNc1nc(N2CCN(C(=O)[C@H](CCCCN)n3cc([C@@H](N)C(C)CC)nn3)CC2)nc(N2CCN(C(=O)[C@H](CCCCN)n3cc([C@@H](N)C(C)CC)nn3)CC2)n1 (stereo partly specified) | nt | nt | nt | nt | nt | 20.1* | -2.2 | -43.5
Cc1cccc(NC(=S)NNC(=O)c2ccccc2Br)c1 | i | 43.6 | -3.1 | 1.0 | -4.0 | 31.1* | 25.8* | 2.3
CN(C)c1ccc(C(c2ccc(N(C)C)cc2)c2ccc([N+](=O)[O-])cc2)cc1 | i | 5.4 | -0.5 | -5.3 | -6.2 | 19.6* | 19.0 | 9.2*
c1cncc(-c2nc(NCc3ccc4c(c3)OCO4)c3ccccc3n2)c1 | i | -4.2 | 5.9 | -2.8 | 13.6 | -5.5 | nt | nt
